Assay results taken from PubChem BioAssay AID463173 (ICCB-Longwood Screening Facility, Harvard Medical School, 2010).
Out of some 52,000 compounds screened, about 4,300 (8.3%) were called active. This is one part of a sample in which actives are shown more often than they occur. No stated cut-off is given here; in the data, active means survival mostly below about 52% (no sharp cut-off); inactive means mostly above about 56%.

Each compound was assayed on DeltatarO mutant (assay: growth inhibition of S. aureus wild type versus tarO mutant, primary screen, teichoic acid synthesis inhibitors, RN4220, OD600 (AID 463173)). Conditions: OD600, 18 h, active compounds read low, screened at 18.75 µg/mL (by protocol).

| Compound | survival |
| --- | --- |
| COc1ccc(NC(=O)c2ccccc2NC(=O)c2ccco2)cc1 | 74% (inactive) |
| COc1cccc(NC(=O)CSc2nc3c([nH]c4ccccc43)c(=O)n2-c2ccccc2)c1 | 76% (inactive) |
| CC1CCc2c(sc(NC(=O)c3ccccc3)c2C(=O)Nc2ccccc2)C1 (stereo unspecified) | 42% (active) |
| Cn1c(=O)c2c(-c3ccccc3)n3c(c2n(C)c1=O)C(c1cccc([N+](=O)[O-])c1)Nc1ccccc1-3 (stereo unspecified) | 53% (inactive) |
| O=C(CC1COc2ccccc2O1)NCCc1ccccc1 (stereo unspecified) | 87% (inactive) |
| O=C(CCCCn1c(=O)c2ccccc2n(CC(=O)Nc2ccc(F)cc2F)c1=O)NCc1ccccc1Cl | 100% (inactive) |
| COc1ccc(C2c3c(oc4ccccc4c3=O)C(=O)N2Cc2ccc3c(c2)OCO3)cc1 (stereo unspecified) | 71% (inactive) |
| CCOc1ccccc1NC(=O)C(C)Sc1cc(-c2ccccc2)nc(C)n1 (stereo unspecified) | 59% (inactive) |
| CCOC(=O)c1cnc2c(ccc3ccccc32)c1Nc1ccc(C(C)=O)cc1 | 1% (active) |
| CCc1ccccc1NC(=O)c1cc2sc(Cl)cc2n1CC | 77% (inactive) |
| O=C(/C=C/c1ccccc1)Nc1nc2n(n1)C(c1ccc(Cl)cc1)C=C(c1ccccc1)N2 (stereo unspecified) | 38% (active) |
| O=C(NCc1ccccc1)c1ccc2oc(=O)n(Cc3ccccc3)c2c1 | 72% (inactive) |
| CCOc1ccc(S(=O)(=O)N(CC(=O)NCCc2ccc(OC)c(OC)c2)c2ccccc2)cc1 | 49% (inactive) |
| CN(C)c1ccc(CNC(=O)CCCN2C(=O)CCn3nc(-c4cn(C)c5ccccc45)cc32)cc1 | 17% (active) |
| CCOC(=O)c1cc(C(=O)OCC)c(=S)[nH]c1O | 98% (inactive) |
| CN(C)c1ccc(C(CNC(=O)c2c(F)cccc2Cl)N2CCOCC2)cc1 (stereo unspecified) | 25% (active) |
| COc1ccc(-c2nc3sc(CCNS(=O)(=O)c4ccccc4)c(C)n3n2)cc1 | 64% (inactive) |
| COc1ccc(CN2CCc3nc(N4CCN(c5ccc(F)cc5)CC4)ncc3C2)c(OC)c1OC | 119% (inactive) |
| CCc1cccc(C)c1NC(=O)CN1CCN(Cc2ccccc2Cl)S1(=O)=O | 126% (inactive) |
| COc1ccc(CCNC(=O)CCn2c(=O)c3ccccc3n(Cc3ccccc3C)c2=O)cc1OC | 86% (inactive) |
| Cc1cn2c(=O)cc(COC(=O)c3cccc(NC(=O)c4ccc(C(C)(C)C)cc4)c3)nc2s1 | 103% (inactive) |
| CCOC(=O)c1cnc2ccccc2c1NCCc1ccc(OC)c(OC)c1 | 33% (active) |
| CC1(C)Cc2ccccc2C(=NCCC(=O)O)N1 | 79% (inactive) |
| O=C(NCCSCc1ccccc1)C1CCN(S(=O)(=O)Cc2ccccc2)CC1 | 66% (inactive) |
| O=C(Nc1cccc(C(F)(F)F)c1)Nc1ccc2snnc2c1 | 11% (active) |
| Cc1cc2n(n1)C(c1ccccc1)Nc1ccccc1-2 (stereo unspecified) | 93% (inactive) |

| Compound | survival |
| --- | --- |
| Cc1ccc(-c2nc3sc(CCNC(=O)c4ccco4)c(C)n3n2)cc1 | 87% (inactive) |
| Cc1cccc(N(C)S(=O)(=O)c2nnc(NC(=O)C3CCCCC3)s2)c1 | 72% (inactive) |
| COc1ccc(Nc2ncnc3c2cnn3C)c(OC)c1 | 89% (inactive) |
| COc1ccc(CCNC(=O)c2cn(C)c3ccc(S(=O)(=O)N(C)C)cc3c2=O)cc1OC | 84% (inactive) |
| CCn1c(=O)n(CC)c2cc(N3CCCC3)c(NC(=O)Nc3cc(C)cc(C)c3)cc21 | 91% (inactive) |
| CC1CCCN(C(=O)CCS(=O)(=O)c2cc3c(cc2Cl)NC(=O)CO3)C1 (stereo unspecified) | 84% (inactive) |
| COc1ccc(NC(=O)c2nc(S(=O)(=O)Cc3ccc(C)cc3)ncc2Cl)cc1 | 32% (active) |
| O=C(CSc1nnc(Cc2ccccc2)n1Cc1ccco1)NC1CCCC1 | 44% (active) |
| CCOc1ccc(NC(=O)CSc2nc3c(oc4ccccc43)c(=O)n2-c2ccccc2C)cc1 | 79% (inactive) |
| CCOc1ccc(N(C(=O)c2ccc(OC)cc2)S(=O)(=O)c2ccc3c(c2)n(C)c(=O)n3C)cc1 | 37% (active) |
| CC1=C(C(=O)Nc2ccccc2C)C(c2ccccc2O)NC(=S)N1 (stereo unspecified) | 103% (inactive) |
| O=C(NCc1ccccc1Cl)C1CCCN(S(=O)(=O)c2cccc3nsnc23)C1 (stereo unspecified) | 91% (inactive) |
| COc1ccc(CCNC(=O)CCn2c(=O)c3ccccc3n(Cc3c(C)cc(C)cc3C)c2=O)cc1OC | 89% (inactive) |
| Cc1cccc(NC(=O)CSc2ccc(-c3ccccn3)nn2)c1 | 103% (inactive) |
| Cc1ccc(C2C=C(c3ccc(F)cc3)Nc3nc(CCCO)nn32)cc1 (stereo unspecified) | 53% (inactive) |
| COc1ccc(CNC(=O)c2nc(SCc3ccc(C)cc3)ncc2Cl)cc1 | 67% (inactive) |
| CCOCCc1nn2c(=O)cc(COC(=O)c3ccc(NC(=O)C(C)(C)C)cc3)nc2s1 | 83% (inactive) |
| CCc1ccccc1NC(=O)C1CCN(C2=NS(=O)(=O)C(c3ccc(C)c(C)c3)=C2C)CC1 | 80% (inactive) |
| O=C(NCCO)c1ccc(-c2nnc(Nc3ccc(OC(F)(F)Cl)cc3)c3ccccc23)cc1 | 72% (inactive) |
| Cc1cccc(NC(=O)Cn2c(=O)n(CCC(=O)N3CCc4ccccc4C3)c(=O)c3ccccc32)c1 | 88% (inactive) |
| CCOC(=O)C1CCCN(C(=O)c2ccc(-n3ccc4ccccc43)s2)C1 (stereo unspecified) | -1% (active) |
| O=C(O)CCc1ccc(-c2ccc(F)cc2)n1CCC(=O)O | 103% (inactive) |
| CCN(CC)CCNc1nc2c(c(=O)n(C)c(=O)n2C)n1CCc1ccccc1 | 103% (inactive) |
| COc1cccc(NC(=O)c2cc3c(-c4ccc(Cl)cc4)nn(C)c3s2)c1 | 84% (inactive) |
| O=C(Nc1nnc(S(=O)(=O)N2CCc3ccccc32)s1)c1ccccc1 | 12% (active) |
| CCCN(CCC)CC(O)Cn1cc(/C=C/C(=O)c2ccc(OC)cc2)c2ccccc21 (stereo unspecified) | 11% (active) |

| Compound | survival |
| --- | --- |
| Cc1nc2c(c(C)nn2-c2ccccc2)c(C)c1CCC(=O)NCCc1ccccc1 | 58% (inactive) |
| CCOc1ccccc1C(=O)N(Cc1ccco1)Cc1ccco1 | 73% (inactive) |
| O=C(Nc1cccc(C(F)(F)F)c1)c1cccc(C(=O)Nc2cccc(C(F)(F)F)c2)c1 | 84% (inactive) |
| CCc1c(C)sc2c1CCN(C(=O)Nc1ccccc1C(=O)OC)C2c1ccc(F)cc1 (stereo unspecified) | 105% (inactive) |
| COc1ccccc1-c1noc(-c2ccc(NCc3ccco3)c([N+](=O)[O-])c2)n1 | 97% (inactive) |
| Cc1ccccc1NC(=O)CSc1cn(CC(=O)N(C(C)C)C(C)C)c2ccccc12 | 54% (inactive) |
| COCC(=O)NCc1ccc2c(c1)OCO2 | 104% (inactive) |
| CCc1ccc(NC(=O)C(=O)NCC(c2cccnc2)N2CCc3ccccc3C2)cc1 (stereo unspecified) | 64% (inactive) |
| CC(C)(C)NC(=O)c1c(N)no[n+]1[O-] | 92% (inactive) |
| Cc1ccc(CNS(=O)(=O)c2ccc3c(c2)CCN3S(C)(=O)=O)cc1 | 94% (inactive) |
| CCC(=O)NC(c1ccccc1OC)c1cc(Cl)c2cccnc2c1O (stereo unspecified) | 68% (inactive) |
| Cc1cccc(Nc2nn3c(=O)c4cc5c(cc4nc3s2)OCO5)c1 | 116% (inactive) |
| CN(CCCNC(=O)c1cc2c(Cl)nc3ccccc3c2s1)Cc1ccccc1 | 55% (inactive) |
| CC1CCCN(Cc2c(O)ccc3c(=O)c(-c4ccc(Cl)cc4)c(C(F)(F)F)oc23)C1 (stereo unspecified) | 46% (active) |
| CCOC(=O)c1c(S(=O)(=O)NCC(=O)N(C)Cc2ccccc2)c(C)n(C)c1C | 89% (inactive) |
| CCC(CC)C(=O)OCc1cc(=O)n2nc(C3CC3)sc2n1 | 62% (inactive) |
| CC(C)c1ccc2occ(CC(=O)Nc3cccc(C(F)(F)F)c3)c2c1 | 0% (active) |
| CC1CCN(C(=O)c2cc(-c3cccc(Cl)c3)on2)CC1 | -15% (active) |
| CC(C)c1ccc(Nc2c(-c3ccco3)nc3ccccn23)cc1 | 42% (inactive) |
| CCCCOC(=O)Cc1c(C)[nH]c(=O)[nH]c1=O | 114% (inactive) |
| Cc1ccc2nc(-c3ccc(Cl)c(NC(=O)COc4ccc(C(C)C)cc4)c3)oc2c1 | 42% (active) |
| COc1ccc(S(=O)(=O)Nc2ccc3c(c2)CCCN3S(=O)(=O)c2ccc(C)cc2)cc1F | 74% (inactive) |
| CCN(CC)C(=O)C1=CC(c2ccc3c(c2)OCO3)=NS(=O)(=O)N1C | 86% (inactive) |
| Cc1ccc(-n2c(=O)c3c(C)c(C(=O)N(C)C)sc3n(Cc3ccccc3C)c2=O)cc1C | 98% (inactive) |
| CCN(c1ccccc1)S(=O)(=O)c1c(C)nc2scc(C)n2c1=O | 66% (inactive) |
| Cc1ccc(-c2nnc(Nc3cccc(O)c3)c3ccccc23)cc1S(=O)(=O)NCC1CCCO1 (stereo unspecified) | 74% (inactive) |

| Compound | survival |
| --- | --- |
| COc1ccc(CCNc2nc3c(-c4cccc(C(F)(F)F)c4)nnn3c3ccccc23)cc1OC | 85% (inactive) |
| COc1ccc(N(CC(=O)N2CCc3ccccc3C2)S(=O)(=O)c2ccccc2)cc1 | 58% (inactive) |
| COC(=O)C1=C(C)NC(=O)C1(NC(=O)c1cc(OC)c(OC)c(OC)c1)C(F)(F)F (stereo unspecified) | 54% (inactive) |
| COc1cccc(C(c2sc3nc(-c4ccco4)nn3c2O)N2CCCC2)c1 (stereo unspecified) | 71% (inactive) |
| CCc1cccc(-n2c(C)nc3c(cnn3-c3ccc(Cl)cc3)c2=O)c1 | -1% (active) |
| CC1CCCCC1NC(=O)CN1CCC(NC(=O)c2cccc(F)c2)CC1 (stereo unspecified) | 85% (inactive) |
| CCc1ccccc1NC(=O)Cn1ccn(-c2cc(C)cc(C)c2)c(=O)c1=O | 67% (inactive) |
| CCCn1c2ccccc2c2cnn(CC(=O)N3CCC(C)CC3)c(=O)c21 | 76% (inactive) |
| NC1CCN(C(=O)NC2CCCCC2)CC1 | 89% (inactive) |
| CCCSCCCNC(=O)c1cc2n(n1)CCCN(Cc1ccc(C)cc1)C2=O | 89% (inactive) |
| Cc1ccc(C)c(CSc2cn(CCNC(=O)c3cccs3)c3ccccc23)c1 | 71% (inactive) |
| O=S(=O)(c1ccccc1)c1nc(-c2cccc(Cl)c2)oc1NCc1ccccc1 | 83% (inactive) |
| CCOC(=O)c1ccccc1NC(=O)N(Cc1ccc(C)cc1)Cc1cccn1-c1nnc(N2CCCC2=O)s1 | 118% (inactive) |
| O=S(=O)(c1ccc2nc(N3CCN(c4ccccc4)CC3)ccc2c1)N1CCCCC1 | 6% (active) |
| Cc1oc(-c2cccc(Cl)c2)nc1CN1CCCC(C(=O)NCc2ccc(Cl)cc2)C1 (stereo unspecified) | -1% (active) |
| COC(=O)c1ccccc1NC(=O)C1CCCN(c2ncnc3onc(C)c23)C1 (stereo unspecified) | 80% (inactive) |
| CN(Cc1ccccc1)c1ccc(-c2nc(-c3ccncc3)no2)cc1[N+](=O)[O-] | 63% (inactive) |
| CCOC(=O)C1CCCN(C(=O)Cn2ncc3c([nH]c4ccccc43)c2=O)C1 (stereo unspecified) | 83% (inactive) |
| Cn1c(=O)c(=O)n(C)c2cc(S(=O)(=O)CCC(=O)Nc3cccc(C(F)(F)F)c3)ccc21 | 80% (inactive) |
| COc1ccc(CNC(=O)c2nc(S(=O)(=O)Cc3ccccc3)ncc2Cl)cc1 | 18% (active) |
| CCOc1ccc(NS(=O)(=O)c2ccc3c(c2)CCCN3C(=O)C2CCC2)cc1 | 67% (inactive) |
| CCN(CC)C(=O)c1sc2c(c1C)c(=O)n(-c1ccc(C)c(C)c1)c(=O)n2CC(=O)Nc1ccc(OC)cc1OC | 78% (inactive) |
| COc1cccc(-n2c(=O)c3c(C)c(C(=O)N(C)C)sc3n(Cc3cccc(C)c3)c2=O)c1 | 37% (active) |
